# Data from publication PMC4336329 (PLoS ONE, 2015).
# Among all 310,000 compounds or so, about 14,000 (4.5%) showed an effect of 50% or more. Effects have a minus sign here. The list comes from a sample in which strong results are over-represented; it also holds similar structures and randomly drawn compounds.
# Target: human ether-à-go-go-related gene (hERG) potassium channel (human, UniProt Q12809)
# Experiment: primary screen, population patch clamp on CHO cells stably expressing hERG; higher = less effect of the substance
# 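Further: peak tail current of the secondary pulse compared with the same well before compound.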
# human ether-à-go-go-related gene (hERG) potassium channel, sequence (Q12809 whole entry, looked up): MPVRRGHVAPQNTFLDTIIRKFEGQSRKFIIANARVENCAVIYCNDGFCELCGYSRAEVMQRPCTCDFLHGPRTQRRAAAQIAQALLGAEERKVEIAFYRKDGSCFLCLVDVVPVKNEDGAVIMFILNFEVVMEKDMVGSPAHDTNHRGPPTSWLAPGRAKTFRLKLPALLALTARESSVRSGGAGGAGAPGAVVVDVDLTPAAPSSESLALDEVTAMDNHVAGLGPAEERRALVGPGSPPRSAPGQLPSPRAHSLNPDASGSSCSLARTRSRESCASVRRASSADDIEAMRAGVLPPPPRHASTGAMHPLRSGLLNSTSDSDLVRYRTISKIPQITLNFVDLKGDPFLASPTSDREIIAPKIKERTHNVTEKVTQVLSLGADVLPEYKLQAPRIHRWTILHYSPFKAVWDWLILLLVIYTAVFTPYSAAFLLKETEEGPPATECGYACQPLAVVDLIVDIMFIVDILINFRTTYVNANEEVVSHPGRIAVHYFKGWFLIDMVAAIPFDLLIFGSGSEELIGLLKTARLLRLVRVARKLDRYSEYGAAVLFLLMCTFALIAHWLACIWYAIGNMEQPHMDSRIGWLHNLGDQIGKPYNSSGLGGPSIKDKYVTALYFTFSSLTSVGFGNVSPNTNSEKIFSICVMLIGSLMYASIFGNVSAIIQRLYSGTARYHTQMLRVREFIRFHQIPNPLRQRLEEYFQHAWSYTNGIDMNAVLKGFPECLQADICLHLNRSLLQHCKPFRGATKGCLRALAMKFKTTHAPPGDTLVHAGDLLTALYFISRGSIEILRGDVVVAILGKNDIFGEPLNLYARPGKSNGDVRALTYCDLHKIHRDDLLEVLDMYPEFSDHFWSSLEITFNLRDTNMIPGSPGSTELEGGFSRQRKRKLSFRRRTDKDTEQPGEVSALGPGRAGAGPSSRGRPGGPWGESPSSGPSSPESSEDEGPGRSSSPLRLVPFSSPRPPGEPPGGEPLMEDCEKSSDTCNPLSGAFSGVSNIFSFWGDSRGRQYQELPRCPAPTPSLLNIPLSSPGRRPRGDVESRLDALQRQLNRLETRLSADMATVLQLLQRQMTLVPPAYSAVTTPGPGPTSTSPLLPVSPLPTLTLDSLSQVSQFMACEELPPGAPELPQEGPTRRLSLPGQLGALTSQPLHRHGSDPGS
row,SMILES,"hERG current change (%, negative = inhibition) at 10uM [%]"
1,Cn1c(=O)c2c(nc(CN3CCN(C(=O)c4ccco4)CC3)n2Cc2ccccc2)n(C)c1=O,-40.7
2,Cc1ccccc1C(=O)Nc1ccnn1C1CCN(Cc2ccncc2)CC1,-45.1
3,CCOc1cc(CNC(C)(C)CO)cc(Br)c1OCc1ccc(Cl)cc1Cl,-12.1
4,O=C(Cc1coc2cc3c(cc12)CCC3)NC1CCCCCCC1,0.532
5,CCn1cc(CN2CCCC(C(=O)Nc3cccc(-c4cc5ccccc5[nH]4)c3)C2)cn1 (stereo not drawn),-6.49
6,CNC(=O)c1ccc(NC(=O)/C=C/c2cccc(F)c2)cc1,-18.3
7,Cc1c(Cl)cccc1NC(=O)C1COc2ccccc2O1 (stereo not drawn),8.79
8,CCCCOC(=O)c1ccc(Nc2ccc([N+](=O)[O-])cn2)cc1,14.5
9,O=C(Nc1ccnn1C1CCN(C2CCC2)CC1)c1ccccc1,-0.539
10,N#CCc1c(C#N)c(N)nc(N2CCOCC2)c1C#N,1.34
11,CC(C)c1ccc(OCC(O)CN2CCN(c3ccccn3)CC2)cc1.Cl (stereo not drawn),-63.7
12,CC(C)NC(=O)[C@]1(C)CCC[C@@]2(C)C3CC[C@@]4(C)C[C@]3(CCC21)CC4=O (stereo partly drawn),6.23
13,C#CCOCCOCCOCCNc1nc(N2CCN(C(=O)[C@H]([C@@H](C)CC)n3cc(CCCC[NH3+])nn3)CC2)nc(N2CCN(C(=O)[C@H](CCCC[NH3+])n3cc(CC(C)O)nn3)CC2)n1.[Cl-] (stereo partly drawn),14.3
14,COc1cccc(CN(C)C(=O)c2ccccc2Sc2ccccc2C#N)c1,-13.4
15,Cc1ccc(Oc2ncc(CN3CCOCC3)s2)cc1,3.3
16,CCCn1c(=NC(C)=O)c(C(=O)OCC)cc2c(=O)n3ccccc3nc21,-9.98
17,COC(=O)c1ccc(Oc2cc(C)nc(-n3nc(C)cc3C)n2)cc1,-22.4
18,CC(C)C(=O)N1CCN(c2ccccc2NC(=O)c2ccc([N+](=O)[O-])o2)CC1,-63
19,COc1cc(CN2CCN(Cc3ccc(SC)cc3)CC2)cc(OC)c1O.O=C(O)C(=O)O,-67.9
20,COc1ccc(-c2cn3c(C)c(C(=O)N4CCN(c5ccccc5F)CC4)sc3n2)cc1,-29.8
21,Clc1cccc(-c2cc3nc4c(c(N5CCOCC5)n3n2)CCCC4)c1,-6.06
22,CC1Cc2ccccc2N1c1ncnc(N)c1[N+](=O)[O-] (stereo not drawn),-24.2
23,Cn1cc(/C=C(\NC(=O)c2ccccc2)C(=O)NCCCN2CCOCC2)c2ccccc21,3.43
24,c1ccc2c(CSc3nnc(-c4ccncc4)o3)cccc2c1,-12.8
